# Source: paper PMC11062922 (Nature Chemical Biology, 2023)
# Where two headings read alike, the source gives them in different places.
# What was measured:
# ACVR1B = conditions: read-out: apparent Kd, n = 1
# AURKB = conditions: read-out: apparent Kd, n = 1
# [1] = compound concentrations:100 nM and 1000 nM (sheet 'Lestaurtinib' of Supplementary Table 1),run:Lestaurtinib_02339_R1,Plate:MR001
# [2] = compound concentrations:100 nM and 1000 nM (sheet 'Lestaurtinib' of Supplementary Table 1),run:Lestaurtinib_02364_R2,Plate:MR002
# [3] = compound concentrations:100 nM and 1000 nM (sheet 'Lestaurtinib' of Supplementary Table 1),run:Lestaurtinib_02364_R3,Plate:MR002
# [4] = compound concentrations:100 nM and 1000 nM (sheet 'Lestaurtinib' of Supplementary Table 1),run:Lestaurtinib_02367_R2,Plate:MR003
# [5] = compound concentrations:100 nM and 1000 nM (sheet 'Lestaurtinib' of Supplementary Table 1),run:Lestaurtinib_02381_R1,Plate:MR004
# [6] = compound concentrations:100 nM and 1000 nM (sheet 'Lestaurtinib' of Supplementary Table 1),run:Lestaurtinib_02437_R3,Plate:MR007
substance,measurement,setting,value
Lestaurtinib,potency estimated from few doses,ACVR1B; [1],0.73 µM
same,potency estimated from few doses,ACVR1B; [2],0.951 µM
same,potency estimated from few doses,ACVR1B; [3],0.661 µM
same,potency estimated from few doses,"ACVR1B; compound concentrations:100 nM and 1000 nM (sheet 'Lestaurtinib' of Supplementary Table 1),run:Lestaurtinib_02367_R1,Plate:MR003",0.671 µM
same,potency estimated from few doses,ACVR1B; [4],0.684 µM
same,potency estimated from few doses,"ACVR1B; compound concentrations:100 nM and 1000 nM (sheet 'Lestaurtinib' of Supplementary Table 1),run:Lestaurtinib_02367_R3,Plate:MR003",0.783 µM
same,potency estimated from few doses,ACVR1B; [5],0.694 µM
same,potency estimated from few doses,"ACVR1B; compound concentrations:100 nM and 1000 nM (sheet 'Lestaurtinib' of Supplementary Table 1),run:Lestaurtinib_02381_R3,Plate:MR004",0.515 µM
same,potency estimated from few doses,"ACVR1B; compound concentrations:100 nM and 1000 nM (sheet 'Lestaurtinib' of Supplementary Table 1),run:Lestaurtinib_02422_R2,Plate:MR006",0.951 µM
same,potency estimated from few doses,"ACVR1B; compound concentrations:100 nM and 1000 nM (sheet 'Lestaurtinib' of Supplementary Table 1),run:Lestaurtinib_02437_R1,Plate:MR007",0.592 µM
same,potency estimated from few doses,ACVR1B; [6],0.74 µM
same,potency estimated from few doses,"ACVR1B; compound concentrations:100 nM and 1000 nM (sheet 'Lestaurtinib' of Supplementary Table 1),run:Lestaurtinib_02438_R1,Plate:MR008",0.415 µM
same,potency estimated from few doses,"ACVR1B; compound concentrations:100 nM and 1000 nM (sheet 'Lestaurtinib' of Supplementary Table 1),run:Lestaurtinib_02443_R2,Plate:MR009",0.855 µM
same,potency estimated from few doses,"ACVR1B; compound concentrations:100 nM and 1000 nM (sheet 'Lestaurtinib' of Supplementary Table 1),run:Lestaurtinib_02443_R3,Plate:MR009",0.487 µM
same,potency estimated from few doses,"ACVR1B; compound concentrations:100 nM and 1000 nM (sheet 'Lestaurtinib' of Supplementary Table 1),run:Lestaurtinib_02473_R1,Plate:MR010",0.479 µM
same,potency estimated from few doses,"ACVR1B; compound concentrations:100 nM and 1000 nM (sheet 'Lestaurtinib' of Supplementary Table 1),run:Lestaurtinib_02473_R2,Plate:MR010",0.674 µM
same,potency estimated from few doses,"ACVR1B; compound concentrations:100 nM and 1000 nM (sheet 'Lestaurtinib' of Supplementary Table 1),run:Lestaurtinib_02482_R1,Plate:MR011",0.665 µM
same,potency estimated from few doses,"ACVR1B; compound concentrations:100 nM and 1000 nM (sheet 'Lestaurtinib' of Supplementary Table 1),run:Lestaurtinib_02487_R1,Plate:MR012",0.741 µM
same,potency estimated from few doses,"ACVR1B; compound concentrations:100 nM and 1000 nM (sheet 'Lestaurtinib' of Supplementary Table 1),run:Lestaurtinib_02487_R2,Plate:MR012",0.754 µM
same,potency estimated from few doses,"ACVR1B; compound concentrations:100 nM and 1000 nM (sheet 'Lestaurtinib' of Supplementary Table 1),run:Lestaurtinib_02487_R3,Plate:MR012",0.549 µM
same,potency estimated from few doses,"ACVR1B; compound concentrations:100 nM and 1000 nM (sheet 'Lestaurtinib' of Supplementary Table 1),run:Lestaurtinib_02496_R2,Plate:MR013",0.776 µM
same,potency estimated from few doses,"ACVR1B; compound concentrations:100 nM and 1000 nM (sheet 'Lestaurtinib' of Supplementary Table 1),run:Lestaurtinib_02496_R3,Plate:MR013",0.965 µM
same,potency estimated from few doses,"ACVR1B; compound concentrations:100 nM and 1000 nM (sheet 'Lestaurtinib' of Supplementary Table 1),run:Lestaurtinib_02566_R1,Plate:MR014",0.386 µM
same,potency estimated from few doses,"ACVR1B; compound concentrations:100 nM and 1000 nM (sheet 'Lestaurtinib' of Supplementary Table 1),run:Lestaurtinib_02566_R3,Plate:MR014",0.479 µM
same,potency estimated from few doses,"ACVR1B; compound concentrations:100 nM and 1000 nM (sheet 'Lestaurtinib' of Supplementary Table 1),run:Lestaurtinib_02577_R3,Plate:MR016",0.422 µM
same,potency estimated from few doses,"ACVR1B; compound concentrations:100 nM and 1000 nM (sheet 'Lestaurtinib' of Supplementary Table 1),run:Lestaurtinib_02584_R1,Plate:MR017",0.545 µM
same,potency estimated from few doses,"ACVR1B; compound concentrations:100 nM and 1000 nM (sheet 'Lestaurtinib' of Supplementary Table 1),run:Lestaurtinib_02584_R2,Plate:MR017",0.97 µM
same,potency estimated from few doses,"ACVR1B; compound concentrations:100 nM and 1000 nM (sheet 'Lestaurtinib' of Supplementary Table 1),run:Lestaurtinib_02584_R3,Plate:MR017",0.748 µM
same,potency estimated from few doses,"ACVR1B; compound concentrations:100 nM and 1000 nM (sheet 'Lestaurtinib' of Supplementary Table 1),run:Lestaurtinib_02601_R1,Plate:MR018",0.559 µM
same,potency estimated from few doses,"ACVR1B; compound concentrations:100 nM and 1000 nM (sheet 'Lestaurtinib' of Supplementary Table 1),run:Lestaurtinib_02601_R3,Plate:MR018",0.707 µM
same,potency estimated from few doses,"ACVR1B; compound concentrations:100 nM and 1000 nM (sheet 'Lestaurtinib' of Supplementary Table 1),run:Lestaurtinib_02606_R1,Plate:MR019",0.628 µM
same,potency estimated from few doses,"ACVR1B; compound concentrations:100 nM and 1000 nM (sheet 'Lestaurtinib' of Supplementary Table 1),run:Lestaurtinib_02606_R3,Plate:MR019",0.836 µM
same,potency estimated from few doses,"ACVR1B; compound concentrations:100 nM and 1000 nM (sheet 'Lestaurtinib' of Supplementary Table 1),run:Lestaurtinib_02624_R1,Plate:MR020",0.613 µM
same,potency estimated from few doses,"ACVR1B; compound concentrations:100 nM and 1000 nM (sheet 'Lestaurtinib' of Supplementary Table 1),run:Lestaurtinib_02624_R3,Plate:MR020",0.724 µM
same,potency estimated from few doses,"ACVR1B; compound concentrations:100 nM and 1000 nM (sheet 'Lestaurtinib' of Supplementary Table 1),run:Lestaurtinib_02724_R1,Plate:MR021",0.624 µM
same,potency estimated from few doses,"ACVR1B; compound concentrations:100 nM and 1000 nM (sheet 'Lestaurtinib' of Supplementary Table 1),run:Lestaurtinib_02724_R2,Plate:MR021",0.755 µM
same,potency estimated from few doses,"ACVR1B; compound concentrations:100 nM and 1000 nM (sheet 'Lestaurtinib' of Supplementary Table 1),run:Lestaurtinib_02741_R3,Plate:MR023",0.712 µM
same,potency estimated from few doses,"ACVR1B; compound concentrations:100 nM and 1000 nM (sheet 'Lestaurtinib' of Supplementary Table 1),run:Lestaurtinib_02748_R1,Plate:MR024",0.417 µM
same,potency estimated from few doses,"ACVR1B; compound concentrations:100 nM and 1000 nM (sheet 'Lestaurtinib' of Supplementary Table 1),run:Lestaurtinib_02748_R2,Plate:MR024",0.745 µM
same,potency estimated from few doses,"ACVR1B; compound concentrations:100 nM and 1000 nM (sheet 'Lestaurtinib' of Supplementary Table 1),run:Lestaurtinib_02752_R3,Plate:MR025",0.724 µM
same,potency estimated from few doses,"ACVR1B; compound concentrations:100 nM and 1000 nM (sheet 'Lestaurtinib' of Supplementary Table 1),run:Lestaurtinib_02765_R1,Plate:MR026",0.811 µM
same,potency estimated from few doses,"ACVR1B; compound concentrations:100 nM and 1000 nM (sheet 'Lestaurtinib' of Supplementary Table 1),run:Lestaurtinib_02765_R2,Plate:MR026",0.488 µM
same,potency estimated from few doses,"ACVR1B; compound concentrations:100 nM and 1000 nM (sheet 'Lestaurtinib' of Supplementary Table 1),run:Lestaurtinib_02766_R3,Plate:MR027",0.495 µM
same,potency estimated from few doses,"ACVR1B; compound concentrations:100 nM and 1000 nM (sheet 'Lestaurtinib' of Supplementary Table 1),run:Lestaurtinib_02768_R2,Plate:MR028",0.577 µM
same,potency estimated from few doses,"ACVR1B; compound concentrations:100 nM and 1000 nM (sheet 'Lestaurtinib' of Supplementary Table 1),run:Lestaurtinib_02768_R3,Plate:MR028",0.533 µM
same,potency estimated from few doses,"ACVR1B; compound concentrations:100 nM and 1000 nM (sheet 'Lestaurtinib' of Supplementary Table 1),run:Lestaurtinib_02795_R1,Plate:MR022",0.857 µM
same,potency estimated from few doses,"ACVR1B; compound concentrations:100 nM and 1000 nM (sheet 'Lestaurtinib' of Supplementary Table 1),run:Lestaurtinib_02795_R2,Plate:MR022",0.563 µM
same,potency estimated from few doses,"ACVR1B; compound concentrations:100 nM and 1000 nM (sheet 'Lestaurtinib' of Supplementary Table 1),run:Lestaurtinib_02795_R3,Plate:MR022",0.806 µM
same,potency estimated from few doses,"ACVR1B; compound concentrations:100 nM and 1000 nM (sheet 'Lestaurtinib' of Supplementary Table 1),run:Lestaurtinib_02802_R1,Plate:MR029",0.48 µM
same,potency estimated from few doses,"ACVR1B; compound concentrations:100 nM and 1000 nM (sheet 'Lestaurtinib' of Supplementary Table 1),run:Lestaurtinib_02802_R2,Plate:MR029",0.584 µM
same,potency estimated from few doses,"ACVR1B; compound concentrations:100 nM and 1000 nM (sheet 'Lestaurtinib' of Supplementary Table 1),run:Lestaurtinib_02802_R3,Plate:MR029",0.656 µM
same,potency estimated from few doses,"ACVR1B; compound concentrations:100 nM and 1000 nM (sheet 'Lestaurtinib' of Supplementary Table 1),run:Lestaurtinib_02896_R1,Plate:MR030",0.549 µM
same,potency estimated from few doses,"ACVR1B; compound concentrations:100 nM and 1000 nM (sheet 'Lestaurtinib' of Supplementary Table 1),run:Lestaurtinib_02896_R3,Plate:MR030",0.494 µM
same,potency estimated from few doses,"ACVR1B; compound concentrations:100 nM and 1000 nM (sheet 'Lestaurtinib' of Supplementary Table 1),run:Lestaurtinib_03172_R1,Plate:MR031",0.377 µM
same,potency estimated from few doses,"ACVR1B; compound concentrations:100 nM and 1000 nM (sheet 'Lestaurtinib' of Supplementary Table 1),run:Lestaurtinib_03172_R2,Plate:MR031",0.568 µM
same,potency estimated from few doses,"ACVR1B; compound concentrations:100 nM and 1000 nM (sheet 'Lestaurtinib' of Supplementary Table 1),run:Lestaurtinib_03172_R3,Plate:MR031",0.598 µM
same,potency estimated from few doses,"ACVR1B; compound concentrations:100 nM and 1000 nM (sheet 'Lestaurtinib' of Supplementary Table 1),run:Lestaurtinib_03252_R2,Plate:MR032",0.547 µM
same,potency estimated from few doses,"ACVR1B; compound concentrations:100 nM and 1000 nM (sheet 'Lestaurtinib' of Supplementary Table 1),run:Lestaurtinib_03260_R2,Plate:MR033",0.551 µM
same,potency estimated from few doses,"ACVR1B; compound concentrations:100 nM and 1000 nM (sheet 'Lestaurtinib' of Supplementary Table 1),run:Lestaurtinib_03260_R3,Plate:MR033",0.778 µM
same,potency estimated from few doses,AURKB; [1],0.261 µM
same,potency estimated from few doses,"AURKB; compound concentrations:100 nM and 1000 nM (sheet 'Lestaurtinib' of Supplementary Table 1),run:Lestaurtinib_02339_R2,Plate:MR001",0.143 µM
same,potency estimated from few doses,"AURKB; compound concentrations:100 nM and 1000 nM (sheet 'Lestaurtinib' of Supplementary Table 1),run:Lestaurtinib_02364_R1,Plate:MR002",0.26 µM
same,potency estimated from few doses,AURKB; [2],0.159 µM
same,potency estimated from few doses,AURKB; [3],0.22 µM
same,potency estimated from few doses,AURKB; [4],0.304 µM
same,potency estimated from few doses,AURKB; [5],0.278 µM
same,potency estimated from few doses,"AURKB; compound concentrations:100 nM and 1000 nM (sheet 'Lestaurtinib' of Supplementary Table 1),run:Lestaurtinib_02381_R2,Plate:MR004",0.232 µM
same,potency estimated from few doses,"AURKB; compound concentrations:100 nM and 1000 nM (sheet 'Lestaurtinib' of Supplementary Table 1),run:Lestaurtinib_02407_R2,Plate:MR005",0.132 µM
same,potency estimated from few doses,"AURKB; compound concentrations:100 nM and 1000 nM (sheet 'Lestaurtinib' of Supplementary Table 1),run:Lestaurtinib_02407_R3,Plate:MR005",0.268 µM
same,potency estimated from few doses,"AURKB; compound concentrations:100 nM and 1000 nM (sheet 'Lestaurtinib' of Supplementary Table 1),run:Lestaurtinib_02422_R1,Plate:MR006",0.157 µM
same,potency estimated from few doses,AURKB; [6],0.0265 µM
same,potency estimated from few doses,"AURKB; compound concentrations:100 nM and 1000 nM (sheet 'Lestaurtinib' of Supplementary Table 1),run:Lestaurtinib_02438_R2,Plate:MR008",0.158 µM
